CHT inh: inhibitors of human choline transporter CHT. CHT-expressing cells, membrane potential dye, choline response; active compounds read low. AID 488975, 2010. B-score at 10 µM. 310,000 compounds, 0.86% hits;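 active = B-score over 3 SD under the library average, and starting fluorescence ratio not unusually high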;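 also: choline stimulus applied at its EC90 after an EC20 pre-addition; B-score computed on integrated fluorescence ratio after choline addition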
ANO1 block: TMEM16A chloride channel inhibitors, primary screen, cell-based, HTS. normalized B-score (activity score, 25-100; higher = stronger inhibition) at 10 µM. AID 588511, 2011. Anoctamin-1 (Mus musculus), Q8BHY3. 310,000 compounds, 1.2% hits. HEK293 TMEM16A/YFP iodide influx fluorescence, ionomycin;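 active = ratio plate-corrected score three or more library SD toward inhibition, starting fluorescence score within five deviations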;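 also: score derived from kinetic fluorescence span divided by baseline fluorescence per well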
Target sequence (Q8BHY3 whole entry, looked up): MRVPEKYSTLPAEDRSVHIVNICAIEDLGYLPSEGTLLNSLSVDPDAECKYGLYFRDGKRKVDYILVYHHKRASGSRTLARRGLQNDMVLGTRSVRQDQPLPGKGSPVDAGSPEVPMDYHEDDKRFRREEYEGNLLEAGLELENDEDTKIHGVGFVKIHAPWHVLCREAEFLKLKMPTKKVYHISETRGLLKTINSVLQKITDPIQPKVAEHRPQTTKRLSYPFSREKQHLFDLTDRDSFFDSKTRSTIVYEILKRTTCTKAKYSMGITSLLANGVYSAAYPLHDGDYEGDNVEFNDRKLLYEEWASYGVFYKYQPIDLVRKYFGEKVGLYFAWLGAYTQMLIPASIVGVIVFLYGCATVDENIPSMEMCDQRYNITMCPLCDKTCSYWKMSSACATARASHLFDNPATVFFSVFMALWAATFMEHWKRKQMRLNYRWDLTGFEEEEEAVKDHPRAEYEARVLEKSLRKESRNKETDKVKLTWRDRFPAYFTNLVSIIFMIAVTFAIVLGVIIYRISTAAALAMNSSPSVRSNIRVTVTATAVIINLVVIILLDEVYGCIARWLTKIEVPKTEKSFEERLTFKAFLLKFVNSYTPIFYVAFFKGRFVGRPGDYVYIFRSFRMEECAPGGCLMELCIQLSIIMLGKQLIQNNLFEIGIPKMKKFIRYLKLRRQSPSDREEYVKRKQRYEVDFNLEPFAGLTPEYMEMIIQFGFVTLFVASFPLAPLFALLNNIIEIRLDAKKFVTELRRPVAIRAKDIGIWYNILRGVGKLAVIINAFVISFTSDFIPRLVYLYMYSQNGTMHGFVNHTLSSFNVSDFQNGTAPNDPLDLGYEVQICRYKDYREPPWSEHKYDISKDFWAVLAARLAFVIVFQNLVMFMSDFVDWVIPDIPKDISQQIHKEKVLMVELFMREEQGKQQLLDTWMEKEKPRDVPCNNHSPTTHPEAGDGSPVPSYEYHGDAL
IDE cell activ: human IDE activators in live cells, primary screen, fluorescence polarization, HEK cells, FAbeta-B substrate. FAbeta-B cleavage; 0% vehicle, 100% cell-free pure enzyme wells. 340,000 compounds, 0.073% hits. Insulin-degrading enzyme (Homo sapiens), P14735. activation, % at 5.96 µM. AID 493087, 2011;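 active = activation above the mean of all tested compounds plus 3 SD, set per screening campaign, cut at about 17% in these data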
IDE inh: human IDE inhibitors in live cells, primary screen, fluorescence polarization, HEK cells, FAbetaB substrate; inhibition, % at 5.59 µM; 320,000 compounds, 0.41% hits; FAbetaB cleavage;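 active = percent inhibition above the average of all tested compounds plus 3 SD, set per screening campaign, cut at about 16% in these data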;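 also: IDE supplied by intact live HEK cells; FP after avidin binding of uncleaved biotin substrate so inhibition keeps polarization high; 0% = DMSO wells and 100% = 60 µM reference IDE inhibitor Ii1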
CHT PAM: CHT positive allosteric modulators, primary screen, cell-based, membrane potential dye, choline EC20; B-score at 10 µM; CHT-expressing cells; active compounds read high; LV-AA mutant CHT in HEK293 cells; High affinity choline transporter 1 (Homo sapiens), Q9GZV3; 310,000 compounds, 0.49% hits;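 active = initial fluorescence not abnormally high and integrated response B-score, plate-corrected, over 3 SD above library mean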
TMEM16A act: TMEM16A chloride channel activators or potentiators, primary screen, cell-based, HTS | 340,000 compounds, 0.3% hits | Anoctamin-1 (Mus musculus), Q8BHY3 | HEK293 TMEM16A/YFP-H148Q/I152L, iodide quench fluorescence; active compounds read low | B-score at 10 µM | AID 623877, 2012;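 active = fluorescence-ratio B-score plate-corrected deviation score at least 3 library SD below zero, with starting fluorescence score within 5 deviations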;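 also: channel opened by trigger with iodide after compound preincubation; score built on the fluorescence ratio of max minus min over baseline; more negative score means more quench and so TMEM16A activation or potentiation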
CHT act confirm: CHT activators, confirmation, cell-based, membrane potential dye, duplicate; shares compounds with CHT PAM; CHT-expressing cells, membrane potential dye fluorescence (FDSS); % of choline EC20–EC90 response window; HEK293 expressing CHT LV-AA mutant; choline added at its EC20; activation, % at 10 µM; 2,500 compounds, 91% hits;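 active = primary screen active, with duplicate mean activation above negative control mean plus 3 SD, cut at about 11% in these data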
HEK293 MP dye: membrane potential response in parental HEK293 cells, counter-screen for CHT activator project, cell-based, membrane potential dye; shares compounds with CHT PAM; membrane potential dye fluorescence (FDSS); measured after EC20 choline addition; ratio readout change at 10 µM, hits read low; 2,500 compounds, 62% hits; AID 623908, 2012;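 active = duplicate-averaged ratio beyond 3 SD from buffer wells, up or down, though filed actives are nearly all decreases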
The depositor's hits bear a star; i = inactive; x = no result shown. A selection: hits, their analogues and other compounds. The true share with any hit is near 2.7%.

SMILES	CHT inh	ANO1 block	IDE cell activ	IDE inh	CHT PAM	TMEM16A act	CHT act confirm	HEK293 MP dye
CC(C(=O)Nc1ccc(F)c(F)c1F)N(C)Cc1cccs1 (centres undefined)	i	i	-0.7	6.2	i	i	x	x
Cc1noc(C)c1S(=O)(=O)N(CC(=O)NCCc1ccccc1)c1ccc(C(C)C)cc1	i	i	6.0	5.0	i	i	x	x
CCC(C)(C)n1nnnc1C(c1ccc2ncccc2c1)N1CCN(c2ccc(O)cc2)CC1 (centres undefined)	i	i	2.2	1.4	i	i	x	x
O=C(C[n+]1ccccc1)c1ccc(Cl)cc1	i	i	-0.1	6.6	i	i	x	x
CCc1ccc(NC(=O)c2nc(S(=O)(=O)Cc3ccccc3)ncc2Cl)cc1	i	i	-4.4	-1.1	i	i	x	x
O=C(CCC(=O)N(CC(=O)NC1CCCC1)c1cccc(F)c1)Nc1nccs1	i	i	1.6	5.7	i	i	x	x
COc1ccc(NC(=O)CSc2ccc3c(c2)OCCO3)cc1S(N)(=O)=O	x	x	4.3	7.7	x	i	x	x
CCOC(=O)CSc1ccc2nnc(-c3ccncc3)n2n1	i	i	-3.3	2.2	i	i	12.1*	-33.1*
O=C(NCc1ccco1)C1CC(O)CN1C(=O)Nc1ccccc1 (centres undefined)	i	i	3.1	5.0	i	i	x	x
COc1ccc(-c2nc(CN3CCN(c4ccccc4OC)CC3)c(C)o2)cc1	i	i	5.5	-0.9	i	i	x	x
O/N=C/c1cccc[n+]1CCCCCC[n+]1ccccc1/C=N/O	i	i	2.6	x	6.38*	i	43.6*	-59.6*
CCOC(=O)C1(CC2CC2)CCN(Cc2cn[nH]c2-c2cccc(F)c2)CC1	i	i	-0.7	-0.2	i	i	22.4*	i
CCN(C(=O)c1cccc(S(=O)(=O)N(C)C)c1)C12CC3CC(CC(C3)C1)C2	i	i	-0.9	-2.7	9.72*	i	14.1*	i
O=C(O)c1ccc(N=C2c3ccccc3-c3ccccc32)cc1	x	x	-4.6	x	x	i	x	x
COc1cc(NC(=O)c2c(-c3ccccc3Cl)noc2C)c2ncccc2c1	i	i	4.7	-1.6	7.83*	i	7.6	i
C=CCN1C(=O)/C(=C/c2ccc(OCC(=O)O)cc2)S/C1=N/c1nccs1	i	i	-1.4	2.2	i	i	x	x
Cc1cccn2c(=O)c(C=C(C#N)C#N)c(N3CCN(C)CC3)nc12	i	i	6.0	-1.5	8.46*	i	56.2*	-65.3*
CC(C)(C)n1nnnc1C(c1cccnc1)N1CCN(c2cccc(C(F)(F)F)c2)CC1 (centres undefined)	i	i	-5.5	-1.1	7.77*	i	20.8*	i
COc1ccc(C(=O)C[n+]2ccccc2/C=N/O)cc1	i	i	2.6	-0.3	i	i	19.1*	-24.7*
COc1ccc(/C=N/n2c(C)nc3c([nH]c4ccccc43)c2=O)cc1CN1CCCC(C)(C)C1	i	i	-6.5	-0.3	i	i	x	x
COC(=O)C1=C(C)NC(=O)/C1=C\c1cc(C)n(-c2c(C)cccc2C)c1C	i	i	1.0	0.2	i	i	15.8*	i
Brc1ccc2ncc3ccccc3c2c1	x	x	3.8	x	x	i	x	x
Fc1ccc2c(c1)C(c1ccncc1)=NNC(c1ccc(Br)cc1)=N2	i	i	-0.5	2.3	i	i	x	x
Cc1nnc2ccc(N3CCN(c4ccccn4)CC3)nn12	i	i	-1.5	-0.5	7.23*	i	52.7*	-51.2*
Clc1cccc(CN2CCSCC2)c1Cl	i	i	-3.5	x	i	i	x	x
SMILES	CHT inh	ANO1 block	IDE cell activ	IDE inh	CHT PAM	TMEM16A act	CHT act confirm	HEK293 MP dye
COC(=O)[C@@H]1[C@@H](C)N(Cc2ccccc2)C(=O)N[C@H]1c1cccc(C(F)(F)F)c1	i	i	4.6	-3.9	9.4*	i	-2.8	i
COc1cc(/C=C/C(=O)OCC(=O)NCC(=O)Nc2cccc(C)c2C)ccc1OC(F)F	x	x	-3.7	-0.7	x	i	x	x
c1ccc(N2CCN(c3ccc4nncn4n3)CC2)nc1	i	i	5.8	0.7	9.75*	i	66.1*	-58*
Nc1nc(CN2CCN(c3ccccc3F)CC2)nc(Nc2ccccc2)n1	i	i	3.1	7.0	i	i	x	x
COc1c2occc2c(OC)c2c(=O)cc(C)oc12	i	i	-1.3	0.6	i	i	34.3*	-38.4*
CCOC(=O)CNc1nc(C(C)(C)C)nc2c1nnn2Cc1ccccc1	i	i	3.3	0.4	i	i	x	x
CCOC(=O)c1cnc2ccc(C)cc2c1N(C)Cc1ccccc1	i	i	-1.1	2.4	i	i	28.0*	i
CCCc1[nH]n(-c2ccc([N+](=O)[O-])cc2)c(=O)c1C=NCCCn1ccnc1	i	i	5.5	4.8	i	i	37.2*	-48.3*
CCN(CC)c1ccc(NC(=O)c2c(C)noc2C)cc1	i	i	2.8	0.1	i	i	x	x
COC(CNC(=O)C1CC(=O)N(CCc2ccc(C)cc2)C1)OC (centres undefined)	i	i	1.0	3.6	i	i	x	x
C#CCOCCOCCOCCNc1nc(N2CCN(C(=O)CCCCCCCCCCNC(=O)Cn3cc(C[C@@H](C)O)nn3)CC2)nc(N2CCN(C(=O)CCCCCCCCCCNC(=O)[C@@H](CCSC)n3cc(CCO)nn3)CC2)n1	i	i	0.1	6.0	i	i	x	x
C=CCn1c(SCCN2CCCC2)nc2c([nH]c3ccccc32)c1=O	i	i	-1.2	1.1	6.5*	i	39.6*	-40.8*

Assay outcomes as filed in PubChem BioAssay.
